# The supplement of paper PMC4894684
# Several values for one entry are separate records, joined by “and”; a condition that tells them apart may be missing. Identical values can stand only once. Counter-ions that a name gives are not always drawn. ± gives the standard deviation of the averaged measurements. Screen size: about 1,000 compounds; about 15 (2%) showed an effect of 50% or more. Many of the other results were omitted from the sample, so strong results are more common in it than they were.
# Test system: HFF
# Assay: uninfected host cell viability relative to vehicle control; higher = less host cell toxicity
# Details: 5 µM; 72 h; oxygen 21 %
row,Structure (SMILES),uninfected host cell viability
1,CC(C)c1ccccc1S(=O)(=O)c1cc(N)c2ncccc2c1[N+](=O)[O-],73.2 ± 0.84%
2,C[C@H](NC[C@H](O)CP(=O)(O)Cc1ccccc1)c1ccc(Cl)c(Cl)c1,87.23 ± 0.39%
3,CCCCCCCCc1ccc(-c2ccc(C(=O)O)cc2)cc1,85.5 ± 5%
4,Cn1cnnc1Sc1c([N+](=O)[O-])ncn1C,89.361 ± 0.008%
5,CN1CCC(Nc2ncc3ncnc(Nc4ccc(F)c(Cl)c4)c3n2)CC1 [BIBX 1382 dihydrochloride],80.7 ± 2.1%
6,CC(C)[C@H](NS(=O)(=O)c1ccc(-c2ccc(Br)cc2)cc1)C(=O)O,87.2 ± 2.2%
7,CCCCC[C@H](O)/C=C/[C@H]1[C@H](O)CC(=O)[C@@H]1CCCCCCC(=O)O [Alprostadil],91.7 ± 4.5%
8,O=c1ncccn1[C@@H]1O[C@H](CO)[C@@H](O)[C@H]1O [Zebularine],90.802 ± 0.032%
9,O=c1cc(N2CCOCC2)oc2c1ccc1ccccc12,82.9 ± 0.9%
10,c1cc2c3c(c1)c1c(n3CCNC2)CCCC1 [WAY 629 hydrochloride],89.6 ± 5.6%
11,c1ccc2oc(C3=NCCN3)cc2c1 [2-BFI hydrochloride],84.5 ± 0.93%
12,CCCCCCCCCCCCCCCC(=O)O[C@H](CC(=O)O)C[N+](C)(C)C (racemic) [(±)-Palmitoylcarnitine chloride],89.8 ± 4.6%
13,CC[C@]1(O)C[C@H]2CN(CCc3c([nH]c4ccccc34)[C@@](C(=O)OC)(c3cc4c(cc3OC)N(C=O)[C@H]3[C@@](O)(C(=O)OC)[C@H](OC(C)=O)[C@]5(CC)C=CCN6CC[C@]43[C@@H]65)C2)C1 [Vincristine sulfate],68 ± 2.9%
14,O=C(O)c1ccc(C=C2SC(=S)N(c3cccc(C(F)(F)F)c3)C2=O)cc1,87.8 ± 0.91%
15,N=C(CC(O)COc1ccccc1-c1ccccc1)N1CCCCC1 (stereo unspecified),89.4 ± 2.9%
16,O=C1CC2(CCCC2)CC(=O)N1CCNCC1COc2ccccc2O1 (stereo unspecified),85.64 ± 0.64%
17,CCCCc1nn(-c2ccccc2C(F)(F)F)c(=O)n1Cc1ccc(-c2ccccc2S(=O)(=O)NC(=O)c2sccc2C)cc1,84.8 ± 3.6%
18,C[C@@H](CN1CCC(n2c(=O)[nH]c3cc(Cl)ccc32)CC1)NC(=O)c1ccc2ccccc2c1,94.4 ± 5.7%
19,Nc1c(Br)cc(Br)cc1CN[C@H]1CC[C@H](O)CC1 [Ambroxol hydrochloride],83.8 ± 1.4%
20,Cn1cc(C2=C(c3cn(CCCSC(=N)N)c4ccccc34)C(=O)NC2=O)c2ccccc21 [Ro 31-8220 mesylate],14.2 ± 0.54%
21,CC(C)c1ccc2c(c1)CC[C@H]1[C@](C)(CN)CCC[C@]21C [Lylamine hydrochloride],87.8 ± 1.4%
22,O=C(NCCCCN1CCN(c2cccc(Cl)c2Cl)CC1)c1ccc2c(c1)Cc1ccccc1-2,88.9 ± 4%
23,Cc1cc(NC(=O)Nc2ccc(N(C)C)cc2)c2cc(F)cc(F)c2n1,85.86 ± 0.3%

row,Structure (SMILES),uninfected host cell viability
1,CCN(CC)c1ccc(/C=N/NC(=O)c2ccc(O)cc2)cc1,86.7 ± 5.1%
2,COCCOC(=O)C1=C(C)NC(C)=C(C(=O)OC/C=C/c2ccccc2)C1c1cccc([N+](=O)[O-])c1 (stereo unspecified) [Cilnidipine],85.8 ± 2.8%
3,CCCCN1CCC(CCC(=O)c2cc(Cl)c(N)cc2OC)CC1,85.2 ± 6.5%
4,CC(C)n1nnc2cc(C(=O)O)ccc21,100 ± 2.3%
5,CNC(=O)[C@@H](Cc1ccccc1)N(C)C(=O)[C@@H](Cc1ccc2ccccc2c1)N(C)C(=O)/C=C/CC(C)(C)N [Tabimorelin],79.1 ± 1.2%
6,CCCCC/N=c1\ccn(Cc2ccccc2)c2ccccc12,83.1 ± 2.5%
7,Cc1c(C(=O)NN2CCOCC2)nn(-c2ccc(Cl)cc2Cl)c1-c1ccc(I)cc1,90.8 ± 2.4%
8,c1ccc(N2CCN(CCCOc3ccc4c(c3)OCO4)CC2)cc1 [BP 554 maleate],90.9 ± 6.9%
9,O=C1c2ccccc2S(=O)(=O)N1CCCCN1CCN(c2ncccn2)CC1 [Ipsapirone],87.04 ± 0.35%
10,O=C(c1ccc(F)cc1)C1CCN(CCn2c(=S)[nH]c3ccccc3c2=O)CC1 [Altanserin hydrochloride],83.2 ± 2.8%
11,N#Cc1ccccc1OCC(O)CNCCNC(=O)Nc1ccccc1 (stereo unspecified),86.9 ± 1.3%
12,COc1cc2ncn(-c3cc(OCc4ccccc4C(F)(F)F)c(C(N)=O)s3)c2cc1OC,83.8 ± 1.1%
13,O=C1NC(=O)c2cc(Nc3ccc(F)cc3)c(Nc3ccc(F)cc3)cc21,86.353 ± 0.013%
14,CC(C)NCC(O)c1ccc2ccccc2c1 (stereo unspecified) [Pronethalol hydrochloride],85.9 ± 2.6%
15,N[C@@H](Cn1ccc(=O)n(Cc2ccccc2C(=O)O)c1=O)C(=O)O,84.8% and 85.7%
16,CC1=C(C(=O)OCCN(Cc2ccccc2)c2ccccc2)C(c2cccc([N+](=O)[O-])c2)C(P2(=O)OCC(C)(C)CO2)=C(C)N1 (stereo unspecified) [Efonidipine hydrochloride monoethanolate],98.4 ± 7.4%
17,COc1ccc(C(=O)Nc2sc3c(c2C(N)=O)CCCC3)cc1OC,80.1 ± 2.9%
18,CC(C1=C(CCN(C)C)Cc2ccccc21)c1ccccn1 (stereo in doubt) [(S)-(+)-Dimethindene maleate],94.3 ± 0.97%
19,COc1cc(CNC(=O)CCCC/C=C/C(C)C)ccc1O [(E)-Capsaicin],88.13 ± 0.59%
20,COCCNC(=O)COc1ccc(OCCNC[C@H](O)COc2ccccc2)cc1 [ZD 7114 hydrochloride],83.8 ± 2.3%
21,N[C@@H](CC(=O)Nc1ccc(Oc2cc(F)c(F)cc2Br)cc1)C(=O)O,95 ± 0.96%
22,CC1(C)CCC(C)(C)c2cc(C3(c4ccc(C(=O)O)cc4)OCCO3)ccc21,93.1 ± 2.3%
23,Cc1c(C(=O)N(C)C2CCCCC2)sc2nc3ccc(N)cc3n12,83.6 ± 2.2%

row,Structure (SMILES),uninfected host cell viability
1,CCCCC1CCC(c2nc(-c3ccncc3)no2)CC1 (stereo unspecified),102 ± 3.9%
2,Clc1cccc(Nc2nnc(-c3ccccc3)c3ccccc23)c1,85.8 ± 0.91%
3,CCOCC(O)COc1ccc(NC(=O)CC[S+](C)C)cc1 (stereo unspecified) [Suplatast tosylate],97.7 ± 1.6%
4,O=C1NC(=O)c2cc(Nc3ccccc3)c(Nc3ccccc3)cc21,93.23 ± 0.27%
5,c1nc(CC2CCNCC2)c[nH]1 [Immepip dihydrobromide],81.5 ± 3.3%
6,CC(=O)OCCNC(=O)c1cccnc1 [N-[2-(Acetoxy)ethyl]-3-pyridinecarboxamide],82.8 ± 3.4%
7,O=C(/C=C/c1ccc(O)c(O)c1)O[C@H](Cc1ccc(O)c(O)c1)C(=O)O [Rosmarinic acid],80.3 ± 1%
8,COc1ccc(NC(=O)c2ccc(-c3ccc(-c4noc(C)n4)cc3C)cc2)cc1OCCN(C)C,36.9 ± 27%
9,Nc1nc(NCC2CCC(CNS(=O)(=O)c3cccc4ccccc34)CC2)nc2ccccc12 (stereo unspecified),58.6 ± 2.7%
10,COC(=O)C1=C(C)NC(C)=C(C(=O)OC(C)C)C1c1cccc2nonc12 (stereo unspecified) [Isradipine],104 ± 7.9%
11,NC(C(=O)O)c1ccc(C(=O)O)c(C(=O)O)c1 (stereo unspecified),83.7 ± 3.5%
12,CC(C)c1ccc(C(=O)c2cccs2)c(SCCCCCCCCN(C)C)n1,74.54 ± 0.56%
13,CCCCCCCCCCCC1=C(O)C(=O)C=C(O)C1=O [Embelin],83.69 ± 0.49%
14,C[S+]([O-])c1ccc(-c2nc(-c3ccc(F)cc3)c(-c3ccncc3)[nH]2)cc1 (stereo unspecified),89.4% and 88.6%
15,Cc1[nH]c(/C=C2\C(=O)Nc3ccc(S(=O)(=O)Cc4c(Cl)cccc4Cl)cc32)c(C)c1C(=O)N1CCC[C@@H]1CN1CCCC1,89.5 ± 2.3%
16,CC(/C=C/c1cccc(Oc2ccc(F)cc2)c1)N(O)C(N)=O (stereo unspecified),82.8 ± 3.7%
17,COc1ccc(OC)c2c(=S)c3ccccc3[nH]c12,76.9 ± 3.1%
18,O=C(O)C=C1CCCc2ccccc2C1O (stereo unspecified),83.32 ± 0.084%
19,COc1cc(Br)c(S(=O)(=O)Nc2ccc(Cl)c(O[C@@H]3CCN(C)C3)c2)cc1OC,96.9 ± 3%
20,O=C(O)c1ccc(-c2c[nH]c3ncc(-c4ccccc4)cc23)cc1C1CCCC1,109 ± 2.2%
21,CC1(CN2CCC(n3c(=O)[nH]c4ccccc43)CC2)OCc2ccccc2-n2cccc21 (stereo unspecified),94.4 ± 2%
22,CC1Nc2ccc(Cl)cc2S(=O)(=O)N1 (stereo unspecified),95.27 ± 0.86%
23,Nc1nc(-c2ccc(Cl)c(Cl)c2)c(-c2ccncc2)s1 [CGH 2466 dihydrochloride],87.4 ± 1.5%

row,Structure (SMILES),uninfected host cell viability
1,CCCCCCCCCCCCCCCC(=O)C(F)(F)F,91.66 ± 0.55%
2,N[C@H](C(=O)O)c1ccc(O)c(C(=O)O)c1 [(S)-3-Carboxy-4-hydroxyphenylglycine],83.1 ± 0.11%
3,CN(C)C(=O)C(=O)c1cn(C)c2cc(Cl)c(C(=O)N3CCC(Cc4ccc(F)cc4)CC3)cc12,88.4 ± 2.3%
4,CCC(NC(C)C)C(O)c1ccc(O)c2[nH]c(=O)ccc12 (stereo unspecified) [Procaterol hydrochloride],87.5 ± 1.7%
5,Cc1ccc(/C=C2\CNC/C(=C\c3ccc(C)cc3)C2=O)cc1,34.4 ± 5.5%
6,CCN(CC)CCOc1ccc(Cc2ccccc2)cc1 [DPPE fumarate],86.65 ± 0.8%
7,CC(Cc1ccccc1)(NC(=O)CN)c1ccccc1 (stereo unspecified) [Remacemide hydrochloride],85.5 ± 1.2%
8,NC(N)=Nc1ccc(Cl)cc1 [4-Chlorophenylguanidine hydrochloride],87.3 ± 2.5%
9,C[C@H](NC(=O)c1sccc1OCc1ccc(Cl)cc1)c1ccccc1,115 ± 1.5%
10,O=C(NCCCN1CCCCCC1)C(c1ccccc1)C1CCCCC1 (stereo unspecified),88.8 ± 4.6%
11,CCc1cc2c(c(CC)n1)CCC(=O)N2Cc1ccc(-c2ccccc2-c2nn[nH]n2)cc1 [ZD 7155 hydrochloride],94.11 ± 0.49%
12,COc1ccc([C@@H]2CNC(=O)C2)cc1OC1CCCC1 [(R)-(-)-Rolipram],82.9 ± 1%
13,Cc1cc(C)cc(C(=O)N(C)[C@H](Cc2ccc(-c3ccccc3)cc2)C(=O)N[C@@H](Cc2c[nH]c3ccccc23)C(=O)O)c1,83.95 ± 0.62%
14,O=[N+]([O-])c1cc(Cl)ccc1S(=O)(=O)N1CCN(Cc2ccccc2)CC1,98.8 ± 3.2%
15,CC(=O)N(OCc1ccccc1)[C@H]1c2cc(C#N)ccc2OC(C)(C)[C@H]1O,98.6 ± 2.8%
16,COc1ccc(NC(=O)c2cc(OCCCN(C)C)nn2Cc2ccccc2)cc1 [CFM 1571 hydrochloride],81.7 ± 2%
17,CCS(=O)(=O)N(C)[C@H]1c2cc(C#N)ccc2OC(C)(C)[C@@H]1O (racemic) [Chromanol 293B],91.3 ± 6.7%
18,CS(=O)(=O)Nc1c(O)ccc2c1CCCC2C1=NCCN1 (stereo unspecified),84.9 ± 2.8%
19,Oc1nc(-c2ccc(C(F)(F)F)cc2)nc2c1CSCC2,83.2 ± 2.4%
20,Cc1cc2nc3c(=O)[nH]c(=O)nc-3n(C)c2cc1C=O,94 ± 2%
21,COc1ccc(Cl)cc1NC(=O)Nc1cc(C)nc2ccccc12,70.73 ± 0.28%
22,COC(=O)C[C@](O)(CCCC(C)(C)O)C(=O)O[C@@H]1C(OC)=C[C@]23CCCN2CCc2cc4c(cc2[C@H]13)OCO4 [Homoharringtonine],28.6 ± 2.8%
